Data published in the supplement of paper PMC10515830.
Where a name gives a salt, the structure may show the parent alone.

Key:
Settings in all cases: 10 µM; exposure time 6 h
[1] = tested on: Danio rerio larvae (5 dpf); assay: difference in excitability vs DMSO (percentage points); higher = more excitable than DMSO
Method in brief: (§1)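 Wild-type zebrafish larvae at 5 dpf were kept in 96-well plates and exposed for 6 h to 100 µL egg water holding library compound at a final concentration of 10 µM. From 3 h into exposure, the plates were held at 28.5 ℃ and photographed every 6 s through a 3-h programme of moving lines and 100 ms, 400Hz tones. Each behaviour was scored by Z-LaP Tracker, a DeepLabCut model, and averaged over 48 larvae per compound. Every value gives the compound mean minus the vehicle control mean, in percentage points.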

[2] = tested on: Danio rerio larvae (5 dpf); assay: difference in startle response vs DMSO (percentage points); higher = stronger startle than DMSO
Method in brief: as §1

[3] = tested on: Danio rerio larvae (5 dpf); assay: difference in activity during first hour vs DMSO (percentage points); higher = more activity than DMSO
Method in brief: as §1

[4] = tested on: Danio rerio larvae (5 dpf); assay: difference in habituation to acoustic stimuli vs DMSO (percentage points); higher = more habituation than DMSO
Method in brief: as §1

[5] = tested on: Danio rerio larvae (5 dpf); assay: difference in combined optomotor response to red, green and blue moving lines vs DMSO (percentage points); higher = stronger optomotor response than DMSO
Method in brief: as §1

Structure (SMILES) | difference in excitability [1] | difference in startle response [2] | difference in activity during first hour [3] | difference in habituation to acoustic stimuli [4] | difference [5]
C[C@@H]1[C@H](O)[C@@H](C)/C=C/C=C/C=C/C=C/C=C/C=C/C=C/[C@H](O[C@@H]2O[C@H](C)[C@@H](O)[C@H](N)[C@@H]2O)C[C@@H]2O[C@](O)(C[C@@H](O)C[C@@H](O)[C@H](O)CC[C@@H](O)C[C@@H](O)CC(=O)O[C@H]1C)C[C@H](O)[C@H]2C(=O)O [Amphotericin B] | -0.355 | 0.384 | 4.13 | -0.401 | 1.13
N=C(NCCCCCCNC(=N)NC(=N)Nc1ccc(Cl)cc1)NC(=N)Nc1ccc(Cl)cc1 [Chlorhexidine (hydrochloride)] | 11.8 | -11 | -19.9 | -10.2 | -17.6
O=C(CCCN1CC=C(n2c(=O)[nH]c3ccccc32)CC1)c1ccc(F)cc1 [Droperidol] | 29 | -1.85 | 12.3 | -7.94 | -0.322
C=C1[C@H](CO)[C@@H](O)C[C@@H]1n1cnc2c(=O)[nH]c(N)nc21 [Entecavir (hydrate)] | -1.86 | 2.04 | -1.96 | 5.32 | 0.96
NC(=O)N1c2ccccc2C=Cc2ccccc21 [Carbamazepine] | -5.41 | 5.12 | -2.57 | 0.458 | 11.2
Nc1cc(-c2ccncc2)c[nH]c1=O [Amrinone] | -0.366 | 5.87 | -4.08 | 9.44 | 0.366
CNCC(O)c1ccc(OC(=O)C(C)(C)C)c(OC(=O)C(C)(C)C)c1 (stereo not given) [Dipivefrin (hydrochloride)] | -3.61 | -15.1 | 46.2 | -2.07 | 2.48
CC(C(=O)O)c1ccc(-c2ccccc2)c(F)c1 (racemic) [(±)-Flurbiprofen] | 17.6 | -8.24 | 15 | -6.69 | -3.74
Cn1cnc2c(F)c(Nc3ccc(Br)cc3F)c(C(=O)NOCCO)cc21 [Binimetinib] | -0.212 | -0.502 | 15.3 | -0.78 | 7.07
CCCN(CCC)S(=O)(=O)c1ccc(C(=O)O)cc1 [Probenecid] | -3.91 | 4.06 | 8.09 | 3.84 | 9.2
CN(C)CCOC(=O)C(c1ccccc1)C1(O)CCCC1 (stereo not given) [Cyclopentolate (hydrochloride)] | -10.4 | -4.29 | -7.59 | -2.76 | -2.74
C=CC1=C(C(=O)O)N2C(=O)[C@@H](NC(=O)/C(=N\O)c3csc(N)n3)[C@H]2SC1 [Cefdinir] | 6.83 | 5.77 | 6.72 | -1.11 | 4.15
c1cnc2cc3c(cc2n1)[C@@H]1CNC[C@H]3C1 [Varenicline (tartrate)] | 0.228 | 1.55 | 3.08 | 5.66 | -2.67
CN(C)c1cc(NC(=O)CNC(C)(C)C)c(O)c2c1C[C@H]1C[C@H]3[C@H](N(C)C)C(O)=C(C(N)=O)C(=O)[C@@]3(O)C(O)=C1C2=O [Tigecycline] | 18.8 | 1.45 | -22.5 | -5.95 | -3.12
CC[C@@H]([C@H](C)O)n1ncn(-c2ccc(N3CCN(c4ccc(OC[C@@H]5CO[C@@](Cn6cncn6)(c6ccc(F)cc6F)C5)cc4)CC3)cc2)c1=O [Posaconazole] | 9.26 | -3.5 | 4.34 | -1.56 | 5.63
CC1(C)C[C@@H]1C(=O)N/C(=C\CCCCSC[C@H](N)C(=O)O)C(=O)O [Cilastatin] | -5.97 | 11.7 | 15 | -6.5 | 10.5
CC1=C(C/C=C(\C)CCC[C@H](C)CCC[C@H](C)CCCC(C)C)C(=O)c2ccccc2C1=O [Vitamin K1] | -4.97 | 1.27 | 12.1 | -1.08 | 6.58
C[C@](N)(Cc1ccc(O)cc1)C(=O)O [Metyrosine] | 0.523 | 8.55 | -8.67 | 12.3 | -4.59
CC(=O)N1CCN(c2ccc(OCC3COC(Cn4ccnc4)(c4ccc(Cl)cc4Cl)O3)cc2)CC1 (stereo not given) [Ketoconazole] | 8 | 3.5 | -5.85 | -0.327 | 5.96
N[C@@H](Cc1cc(I)c(Oc2cc(I)c(O)c(I)c2)c(I)c1)C(=O)O [L-Thyroxine] | 12.1 | -4.02 | 7.61 | -1.15 | 1.95
CCCCNc1cc(C(=O)O)cc(S(N)(=O)=O)c1Oc1ccccc1 [Bumetanide] | 5.57 | -2.75 | 5.52 | -3.24 | 3.54
CCN(CC)CC#CCOC(=O)C(O)(c1ccccc1)C1CCCCC1 (stereo not given) [Oxybutynin (hydrochloride)] | -4.54 | 8.08 | -11.4 | -8.53 | -10.5
CC(C)(C(=O)O)c1ccc(C(O)CCCN2CCC(C(O)(c3ccccc3)c3ccccc3)CC2)cc1 (stereo not given) [Fexofenadine (hydrochloride)] | 4.09 | 2.98 | 11.3 | 0.612 | 5.51
